According to PubChem BioAssay (NCATS):
Inconclusive results are not listed. Unmarked numbers belong to inactive results. Calls of active or inactive are those of the source. Calls follow the shape of the dose curve; as a rule, active = well fitted inhibition curve with a large enough effect; inconclusive = small, poorly fitted or top-dose-only effect; inactive = flat fitted curve, though single readings scatter.

Tested on: SC27B
Assay: qHTS profiling for inhibitors of Plasmodium falciparum proliferation (AID 504749); also: nearly all actives have a fitted effect of over 60% in size;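 as to activity, negative = inhibition: 0% = DMSO vehicle and full inhibition = artemisinin control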
Details: P. falciparum in erythrocytes, SYBR Green DNA, 72 h; series mostly up to 28.7 µM; activity, negative = inhibition: at the top concentration
In short: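 SYBR Green fluorescence (ex 485 nm, em 535 nm) reports parasite DNA after 72 h compound exposure of infected red cells at 0.3% parasitemia, 2.5% hematocrit; signal normalized to 0.29 uM artemisinin and vehicle wells.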
Potency is read from the fitted curve at half-maximal effect.

SMILES | activity, negative = inhibition [%] | Potency
CC(=O)Nc1ccc(OC(C)=O)cc1 | 6.06 | –
CC(C)(C)c1ccc2c(S(=O)(=O)O)c(C(C)(C)C)ccc2c1 | 3.24 | –
CCCCCCCCCCCCOCCCN | 15.4 | –
COC(=O)C(CN)c1c[nH]c2ccc(OC)cc12 (stereo not given) | 8.87 | –
CC1(C)S[C@@H]2[C@H](NC(=O)C3(N)CCCCC3)C(=O)N2[C@H]1C(=O)O | 3.24 | –
FC(F)(F)C(F)(F)C(F)(F)C(F)(F)C(F)(F)C(F)(F)F | 5.11 | –
CCCCO | 1.42 | –
CCOC(=O)c1c[nH]c2cc(OCC(C)C)c(OCC(C)C)cc2c1=O | – | 100 nM (active)
CCN(CC)CCOc1ccc2nc(N(C)C)sc2c1 | -2.73 | –
OCl | 2.64 | –
COC(=O)CC[C@H](N)C(=O)O | 0.902 | –
COc1cc(S(C)=O)ccc1-c1nc2ncccc2[nH]1 (stereo not given) | 0.423 | –
O=C(O)Cc1nn(Cc2ccc(Br)cc2F)c(=O)c2ccccc12 | 5.55 | –
O=C(O)/C=C/c1ccccc1 | 0.919 | –
Cc1cccc(C)c1NC(=O)NC1=CCCN1C | 12.9 | –
NCC[C@H](O)C(=O)N[C@@H]1C[C@H](N)[C@@H](O[C@H]2O[C@H](CN)[C@@H](O)[C@H](O)[C@H]2O)[C@H](O)[C@H]1O[C@H]1O[C@H](CO)[C@@H](O)[C@H](N)[C@H]1O | 0.513 | –
CC1=CC(=O)NS(=O)(=O)O1 | 1.5 | –
O=C(O)[C@H]1C(=CCO)O[C@H]2CC(=O)N12 | 1.13 | –
CCC(Cc1c(I)cc(I)c(O)c1I)C(=O)O (stereo not given) | -6.01 | –
CCCCC[C@H](O)/C=C/[C@@H]1[C@H]2C/C(=C/CCCC(=O)O)O[C@H]2C[C@H]1O | 7.12 | –
